This is a sample that favours compounds with a hit; in the whole collection about 7.3% have one here.
ELG1 genotoxic – genotoxicity induction in ELG1-luciferase HEK293T cells; AID 504466; Potency, µM (top dose mostly 46 µM), for the others: top-dose activity change, positive = activation, most hits filed as activators; HEK293T ELG1-luciferase reporter, luminescence, 16 h; 330,000 tested, 1.3% active; note: % of control where 0% means no effect; nearly all actives have a fitted effect of over 60% in size
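Quantitative HTS format in 1536-well plates. HEK293T ELG1-luciferase reporter cells receive test compound and are incubated 16 hr at 37 °C, 5% CO2; ONE-Glo added, 30 min room temperature, then luminescence read.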
SMN2 splice up – SMN2 splice variant enhancement; HEK293 SMN2-luciferase splicing reporter, luminescence, 30-36 h; Potency, µM (titrated, usually from 46.1 µM), inactives show top-dose activity change, positive = activation, usual class: activators; 210,000 tested, 2.8% active; AID 1458; note: % of control where 0% means no effect; nearly all actives have a fitted effect of over 55% in size
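HEK293 cells carry an SMN2 […]–luciferase reporter in which exon 7 inclusion puts luciferase in frame. Cells were plated 10-12 h before compound addition, then incubated 30-36 h at 37C. ONE-Glo luminescence was read; sodium butyrate at 4.5 mM final served as control.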
FLuc counter – counter-screen for miR-21 project: firefly luciferase inhibitors or activators. Potency, µM (top dose mostly 57.5 µM), for the others: at the highest dose activity change, negative = inhibition, most hits filed as inhibitors. 360,000 tested, 6.9% active. AID 588342. purified FLuc, Km substrates, luminescence inhibition;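 note: plate controls were vehicle for no effect and reference inhibitor for full effect; nearly all actives have a fitted effect of over 55% in size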
Target sequence (P08659 whole entry, looked up): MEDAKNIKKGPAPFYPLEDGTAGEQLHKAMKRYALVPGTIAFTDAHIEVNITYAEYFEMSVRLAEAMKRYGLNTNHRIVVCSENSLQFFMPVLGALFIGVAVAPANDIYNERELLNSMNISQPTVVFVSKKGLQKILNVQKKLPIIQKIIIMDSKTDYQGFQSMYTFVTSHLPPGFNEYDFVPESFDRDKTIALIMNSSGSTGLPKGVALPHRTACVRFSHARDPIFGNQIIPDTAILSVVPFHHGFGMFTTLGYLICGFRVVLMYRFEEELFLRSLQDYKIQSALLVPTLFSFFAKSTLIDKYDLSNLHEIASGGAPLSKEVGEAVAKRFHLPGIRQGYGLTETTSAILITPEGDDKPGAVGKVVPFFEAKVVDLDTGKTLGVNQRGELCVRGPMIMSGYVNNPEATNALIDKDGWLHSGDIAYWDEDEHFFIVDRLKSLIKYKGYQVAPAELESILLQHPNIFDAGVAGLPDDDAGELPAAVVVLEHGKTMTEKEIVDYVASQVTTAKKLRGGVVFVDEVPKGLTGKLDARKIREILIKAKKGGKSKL
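Purified P. pyralis luciferase (10nM final) with 10uM D-luciferin and 10uM ATP (Km levels) in 50mM Tris acetate pH 7.5, 10mM Mg acetate, 0.01% Tween-20, 0.05% BSA; qHTS 6-point titration, ~60 µM downward; luminescence read.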
KinaseGlo FLuc – blocks Kinase-Glo luciferase, a counter-screen artifact; Potency, µM (doses to about 38.3 µM), without a hit: at the top dose activity change, negative = inhibition, hits mostly inhibitors; Kinase-Glo luciferase, ATP luminescence, 8 min; 200,000 tested, 0.28% active; Q27757; note: % is set by controls: 0 for no effect and ±100 for the full control effect; nearly all actives have a fitted effect of over 60% in size
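Compounds were added to a substrate mix at pH 7.2 (50 mM imidazole, 10 uM ATP, within the enzyme's linear range), followed by Kinase-Glo detection reagent; luminescence was measured after 8 minutes at ambient temperature.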
Rab9 prom act – activates the Rab9 promoter | Huh7 Rab9 promoter-luciferase reporter, luminescence, 24 h | Potency, µM (top dose mostly 9.22 µM), inactives show top-dose activation, negative = inhibition, most hits filed as activators | 320,000 tested, 2.8% active; note: % of control where 0% means no effect; nearly all actives have a fitted effect of over 60% in size
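Luciferase signal after 10 min detection reagent at ambient indicates Rab9 promoter upregulation; stably transfected Huh7 cells were treated 24 h with compound in DMSO at 37 °C, 5% CO2.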
NPC1 prom act – activates the NPC1 promoter; Potency, µM (highest dose often 9.22 µM), for inactives: at the top dose activation, most hits filed as activators; AID 485313; 320,000 tested, 2.4% active; Huh7 NPC1 promoter luciferase reporter, 24 h; note: % of control where 0% means no effect; nearly all actives have a fitted effect of over 60% in size
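Cells: Huh7 expressing luciferase under the NPC1 promoter, 1500/well. Seeded 2 h, compound added, incubated 24 h at 37 °C. Luciferase reagent, 10 min ambient, then luminescence.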
* = called active by the depositor. Calls come from the whole dose curve; as a rule, active = well fitted curve in the direction sought with a large enough effect; inconclusive = small, poorly fitted or top-dose-only effect, or another doubt; inactive = no such curve, though single readings can be large; an effect the other way counts as inactive or inconclusive. Potency is the fitted concentration of half-maximal effect.

What do the screens show for `O=C(NCc1ccc(Cl)cc1)c1cnn2ccccc12`?
ELG1 genotoxic: inconclusive; SMN2 splice up: inconclusive; FLuc counter: 13.5µM*; KinaseGlo FLuc: -0.8%; Rab9 prom act: 2.51µM*; NPC1 prom act: 3.98µM*

How did C=CCC(C)(O)c1cccs1 (configuration not stated) do in these assays?
SMN2 splice up: -1.4%; KinaseGlo FLuc: 1.1%

What do the screens show for `Cc1csc2nc(COc3ccccc3NC(=O)c3ccccc3Cl)cc(=O)n12`?
SMN2 splice up: 6.0%; FLuc counter: -7.2%

What do the screens show for `CC1(C)OC(=O)C(=CNc2ccccc2)C(=O)O1`?
ELG1 genotoxic: 12.0%; SMN2 splice up: -3.5%; FLuc counter: inconclusive; KinaseGlo FLuc: -1.6%; Rab9 prom act: -0.3%; NPC1 prom act: -2.7%

Results for Cc1cc(=O)c2c(O)c3c(O)cc(=O)c4c3c3c(cc(O)c1c23)C(C)(C)C=4O ?
SMN2 splice up: -10.9%; KinaseGlo FLuc: -2.3%

How did Nc1c(C(=O)Nc2ccc3c(c2)OCCO3)nnn1Cc1ccc(Br)cc1 do in these assays?
ELG1 genotoxic: inconclusive; FLuc counter: inconclusive; Rab9 prom act: 1.12µM*; NPC1 prom act: 1.58µM*

Results for CCN(C(=O)COC(=O)CNC(=O)c1sc2ccccc2c1Cl)C1CCCCC1 ?
ELG1 genotoxic: 2.3%; FLuc counter: 12µM*; Rab9 prom act: 3.3%; NPC1 prom act: -3.6%

Results for CCS(=O)(=O)n1nc(-c2ccco2)nc1NCc1ccc(C(C)C)cc1 ?
FLuc counter: -2.7%

How did CC(C)c1ccc(NC(=O)C2=NNC(=O)CC2)cc1 do in these assays?
ELG1 genotoxic: inconclusive; FLuc counter: 12µM*; Rab9 prom act: 3.16µM*; NPC1 prom act: 2.82µM*

What do the screens show for `Oc1ccc(Nc2nc(-c3ccc(O)cc3)cs2)cc1`?
ELG1 genotoxic: 8.2µM*; SMN2 splice up: 22.4µM*; FLuc counter: 7.57µM*; KinaseGlo FLuc: -0.7%; Rab9 prom act: -1.1%; NPC1 prom act: 0.8%

What do the screens show for `Cc1ccc(CNC(=O)c2cc(-c3ccc(C)c(C)c3)nc3ccccc23)cc1`?
FLuc counter: -17.8%

Results for CCCOc1ccc(/C=N/NC(=O)c2nnn(-c3nonc3N)c2-c2cccs2)cc1OC ?
ELG1 genotoxic: -9.2%; FLuc counter: 10.7µM*; Rab9 prom act: -1.8%; NPC1 prom act: 15.4%

How did c1ccc(-c2ccc(-c3ccccn3)nn2)nc1 do in these assays?
ELG1 genotoxic: 9.8%; SMN2 splice up: 7.08µM*; FLuc counter: 1.35µM*; KinaseGlo FLuc: 10µM*; Rab9 prom act: 0.316µM*; NPC1 prom act: 0.316µM*

Results for COc1ccc(N=Cc2cccc(C)c2O)cc1Cl ?
ELG1 genotoxic: 1.9%; SMN2 splice up: 6.8%; FLuc counter: 26.9µM*; KinaseGlo FLuc: -2.9%; Rab9 prom act: 10.2%; NPC1 prom act: -3.7%

What do the screens show for `Cc1cc(N/N=C/c2ccc(N(C)C)cc2)nc(NCc2ccccc2)n1`?
ELG1 genotoxic: -11.9%; FLuc counter: 10.7µM*; Rab9 prom act: -11.9%; NPC1 prom act: 1.6%

What do the screens show for `CCOc1ccc(C(=O)Nc2ccc(CN3CCOCC3)cc2)cc1Br`?
ELG1 genotoxic: -5.8%; FLuc counter: 13.5µM*; Rab9 prom act: 3.5%; NPC1 prom act: 1.3%

What do the screens show for `COc1ccc(OC)c(CCNC(=O)Cn2ccc3cc(S(=O)(=O)N4CCCCC4)ccc32)c1`?
FLuc counter: -3.1%

Results for Oc1ccc(Cl)cc1C=Nc1ccc(Br)cc1 ?
ELG1 genotoxic: 3.8%; FLuc counter: inconclusive; Rab9 prom act: -0.7%; NPC1 prom act: -4.0%

Bioassay records as filed in PubChem BioAssay.
